Assay results: ChEMBL document CHEMBL3988442, “University of Dundee, Small-Polar-MMV Screening Library” (2021)
Among all 48,000 compounds or so, about 13,000 (27%) showed an effect of 50% or more. The list shows a part of the results.

tested on: Wolbachia pipientis; assay: Anti-Wolbachia Cell-Based Screen; format: functional; parameters: scale not given: in the data most compounds retested in dose-response had high values; conditions: 5 µM

| SMILES | Percent Effect [%] |
| --- | --- |
| Cc1nc(CN2CCCC(CCc3ccccc3F)C2)c[nH]1 (stereo unspecified) | 15.72 |
| CS(=O)(=O)c1ccc(OCCNCc2c(F)cccc2F)cc1 | -4.502 |
| Cc1noc(C)c1CNC(=O)C1(NS(C)(=O)=O)CCCCC1 | -47.58 |
| Cc1cccc(CN2CC3(CCN(C(=O)C4CC4)CC3)OCC2=O)n1 | 113.2 |
| CC(C(=O)N1CCN(C(=O)c2ccc(F)cc2)CC1)n1ccnc1 (stereo unspecified) | -9.233 |
| COc1cccc(CNC(=O)C(C)N2CC(n3nc(C)cc3C)C2)c1 (stereo unspecified) | -5.224 |
| CN(c1ccc(C(=O)NCCCN2CCOCC2)c(Cl)c1)S(C)(=O)=O | -4.637 |
| O=C(O)c1ccc(S(=O)(=O)Nc2cccc(CC(F)(F)F)c2)c(F)c1 | -7.999 |
| CC(C)OCCC(=O)NCCC(=O)N1CCN(c2ccccn2)CC1 | 105.6 |
| COc1cccc2c1OCC(NC(=O)NCCC(N)=O)C2 (stereo unspecified) | 107.1 |
| CNc1ccc(CC2CCCN(C(=O)c3cncnc3C)C2)nn1 (stereo unspecified) | -8.103 |
| COCc1ncn2c1CN(S(=O)(=O)c1ccc(C)cc1)CC2 | -7.243 |
| CSCC[C@@H](CO)NC(=O)c1ccc2nc(NS(C)(=O)=O)sc2c1 | 89.36 |
| CCCS(=O)(=O)N1C[C@H]2OC(=O)N(CCc3cccc(Cl)c3)[C@H]2C1 | -3.172 |
| O=C(Nc1ccc(Cl)cn1)C1CCN(CCc2ccccn2)CC1 | 5.331 |
| COc1ccc(C(C)C)cc1C1CC(=O)NCc2nc(N(C)C)sc21 (stereo unspecified) | -38.77 |
| COCCOc1ccc(NC(=O)C2CC(=O)N(CC3CC3)C2)cn1 (stereo unspecified) | 88.01 |
| CC(CC(=O)NS(C)(=O)=O)C1CCCCC1 (stereo unspecified) | 81.01 |
| Cn1ccnc1CN1CCC2(CC1)CC(NC(=O)c1ccccn1)CO2.O=C(O)C(F)(F)F (stereo unspecified) | -5.802 |
| Cc1ccc(N2CCC(c3[nH]ncc3Cc3ccccc3)CC2)nn1 | 27.05 |
| Cc1c(C(=O)N2CC(O)C2)nnn1-c1cccc2cnccc12 | -2.34 |
| CCc1cnc(N2C[C@H]3CCCC(N(C)Cc4ccccn4)[C@H]3C2)nc1 (stereo partly specified) | -24.97 |

| SMILES | Percent Effect [%] |
| --- | --- |
| Nc1nccc(N2C[C@@H](CN3CCCCC3)[C@@H](CO)C2)n1 | 106.5 |
| CC(CCSc1ccccc1)N1CCN(C(=O)c2ccccc2O)CC1 (stereo unspecified) | 4.975 |
| NS(=O)(=O)Cc1ccc(CNc2cncc(-n3cccn3)n2)cc1 | 114 |
| Cc1cc(C2CCC2)nc(N2CCC3(CC2)OCCCC3O)n1 (stereo unspecified) | -2.811 |
| CS(=O)(=O)N1CCN(C(=O)Cn2ccc3c(Cl)cccc32)CC1 | 10.52 |
| CCN(C(=O)CN1CCCC1c1cc(C)no1)c1ccccc1C (stereo unspecified) | -1.91 |
| Fc1cccc(N2CCOC3(CCCN(c4cnccn4)C3)C2)c1 (stereo unspecified) | 11.27 |
| CCCn1cc2c(C(F)F)cc(SCC(=O)O)nc2n1 | 93.6 |
| Cc1cc(-c2cnc(N3CCN(C)CC3)nc2-c2ccc(C)s2)on1 | -10.07 |
| CNC(=O)COc1ccc(CNCc2ccc(F)cc2F)cc1 | -7.839 |
| CC[C@@H]1N(Cc2ccc(C)o2)CCC[C@]12CCC(=O)N2CCOC.O=C(O)C(F)(F)F | 120.4 |
| CC(C)C1CN(S(=O)(=O)Cc2cccc(C#N)c2)CCS1 (stereo unspecified) | -6.809 |
| CC(C)Nc1nc2c(cc1C(=O)NCC1CC1)CCN(S(C)(=O)=O)CC2.O=C(O)C(F)(F)F | 8.623 |
| CC(=O)Nc1ccc(CNC(=O)CNCc2sc(C)nc2C)cc1 | -27.38 |
| Cc1ccccc1OCC(=O)NCC(c1ccc(N(C)C)cc1)N(C)C (stereo unspecified) | 129.5 |
| CC(C)Cc1cc(C(=O)NCC2CCCN(c3ccccn3)C2)on1 (stereo unspecified) | 8.718 |
| Cc1csc(CCNC(=O)C2CCN(CC(N)=O)CC2)n1 | -1.435 |
| COc1ccccc1OCC(=O)Nc1ncccc1Cl | -0.249 |
| Clc1ccc2cccnc2c1CN1CCn2c(nnc2C2CC2)C1 | -29.6 |
| CNc1cnc(CC2COCCN(Cc3ccccc3)C2)cn1 (stereo unspecified) | 100 |
| Cn1cc(C(=O)N[C@@H]2CN(Cc3ccc(F)cc3)[C@@H]3CCCO[C@@H]32)cn1.O=C(O)C(F)(F)F | -4.433 |
| O=C1NCC(C(=O)Nc2ncc(Cc3ccc(F)cc3F)s2)N1 (stereo unspecified) | 122.8 |

| SMILES | Percent Effect [%] |
| --- | --- |
| CSc1ccc(S(=O)(=O)NC2CNC(=O)C2)cc1 (stereo unspecified) | -0.4933 |
| Cc1cc(C(=O)N2CCC(N3CCNC3=O)CC2)nn1C(C)(C)C | -1.395 |
| c1cc(NCc2cscn2)cc(OCCN2CCCCC2)c1 | 8.828 |
| CCN1CCN(c2ccc(F)cc2C(C)NCc2ccncc2)CC1 (stereo unspecified) | 0.6189 |
| COc1ccccc1N1CCN(C(=O)CSCC2CC2)C(C)C1 (stereo unspecified) | 12.11 |
| CN(c1cccnc1N1CCCC1)S(=O)(=O)c1cnn(C)c1 | 8.889 |
| CN(Cc1nc(Cc2cccc(C(F)(F)F)c2)no1)C1CCCCC1 | 113.9 |
| CCc1cc(N[C@H](C(N)=O)[C@@H](C)CC)n2nccc2n1 | -8.924 |
| Cn1nc(C(=O)NCc2ccccn2)c2c1CCS(=O)(=O)C2 | 2.968 |
| O=C(NC[C@H]1OC[C@@H](NCc2ccc(F)cc2)[C@@H]1O)N1CCOCC1 | -11.78 |
| O=C(N[C@@H]1CC[C@@H](N2CCCC2)[C@@H]1O)c1cc2cccc(F)c2[nH]1 | 98.49 |
| COc1ccc(-c2nc3c([nH]2)CCCNC3=O)cc1OC | 96.66 |
| O=C(CCc1ccco1)NS(=O)(=O)Cc1ccon1 | -7.253 |
| CNC(=O)[C@@H]1COC[C@H]2CN(C(=O)c3cccc(OC)c3)C[C@H]21 | 4.207 |
| Cc1occc1C(=O)N1CCCS1(=O)=O | 102.9 |
| CCCc1cc(CNC(=O)C2CCOc3ccccc3C2)on1 (stereo unspecified) | 6.963 |
| O=C(Nc1ccccc1F)N1CCN(Cc2noc(C3CC3)n2)CC1 | 0.2085 |
| CN(Cc1nncn1C)c1nccc(N2CCC(O)CC2)n1 | 2.442 |
| Cn1cncc1C(=O)N1CCCC(c2ccn[nH]2)C1 (stereo unspecified) | 108.7 |
| Cc1ccc(C)c(C(O)Cn2cc(Cl)c(=O)[nH]c2=O)c1 (stereo unspecified) | 3.012 |
| COc1cc(OC)cc(C(=O)NCCCNc2ncccn2)c1 | 15.23 |
| CCn1nnc2c1C(COCCN(C)C)CN(c1nncs1)C2 (stereo unspecified) | -7.006 |

| SMILES | Percent Effect [%] |
| --- | --- |
| COc1ccccc1-c1cc(C(=O)N(C)C)nc2c1cnn2C | 124.6 |
| CC(C)c1nccn1C1CCCN(C(=O)c2ccc3nncn3c2)C1 (stereo unspecified) | 89.79 |
| CCC(CNC(=O)c1ccccc1Br)N1CCc2ccccc2C1 (stereo unspecified) | -9.585 |
| CCN(CC)C(=O)CN(C)C(=O)c1cc(-c2cccc(Cl)c2)no1 | -12 |
| Cc1nc(CN2CCN(C(=O)CCC(=O)c3ccccc3)CC2)no1 | 17.55 |
| CC(=O)N1Cc2ccccc2OC2(CCN(C(=O)C3CC3)CC2)C1 | 187.7 |
| Cc1nc(C2(O)CCCNCC2)sc1CCOc1ccc(Cl)cc1.Cl (stereo unspecified) | -4.713 |
| CCc1ccc(NC(=O)N2C[C@H]3C[C@H](C(=O)N4CCCC4)[C@@H](C2)O3)cc1 | 103.5 |
| COC(=O)c1cnc2c(c(C)nn2C)c1OC | 97.33 |
| O=C1CC(c2ccc3ccccc3n2)c2c(n[nH]c2C2CCC2)N1 (stereo unspecified) | 48.61 |
| Cc1nnc(CN2CCC3(CCC(=O)N([C@H]4CC[C@H](O)CC4)C3)CC2)o1 | 5.383 |
| C1CCC(N2CCCN(c3nc(C4CC4)no3)CC2)C1 | 19.76 |
| CC(=O)c1cccc(OCCCC(=O)N(C)Cc2ccccn2)c1 | 14.18 |
| CCc1nccn1C1CCCN(C(=O)c2cnn(C)c2C2CC2)C1 (stereo unspecified) | 0.8841 |
| CCN(CCC(=O)OC)C(=O)c1cc(F)cc2[nH]cnc12 | -3.962 |
| CC/N=c1\nc(NCC)nc2n1C(O)(Nc1cccc(C)c1C)CS2 (stereo unspecified) | 97.63 |
| COc1ccc(-n2ncc(C(C)NC3Cc4ccccc4C3)c2C)cc1 (stereo unspecified) | 4.346 |
| Cc1ccc(C(=O)N2CCC(c3nccn3Cc3ccncc3)CC2)s1 | -4.938 |
| Cc1ccc(S(=O)(=O)N2CC[C@@H](O)C2)c(F)c1 | -13.3 |
| Cc1ccc(O)c(C(=O)NCCS(=O)(=O)Cc2ccccc2)c1 | 0.3485 |
| c1ccc(-c2nnn3c2COC(CNCC2CC2)C3)cc1 (stereo unspecified) | -10.69 |
| CC(=O)c1ccc(C(=O)N(C)Cc2nc(-c3ccccn3)no2)s1 | -11.07 |

| SMILES | Percent Effect [%] |
| --- | --- |
| COc1ccc(C(=O)N2CC[C@@H](N3CCC(O)CC3)[C@H](O)C2)cc1C | -6.669 |
| Cc1ccc(N2Cc3nc(=O)[nH]n3C2=O)cc1 | -1.797 |
| Cc1nc(-c2cnn(C)c2)nc2c1CN(C(=O)c1cccn1C)CC2 | -11.99 |
| CNC(=O)c1cc2c(nc1NCC1CC1)CCNCC2 | 13.18 |
| CCOc1ccc(Cl)c(C(=O)N2CCN(CC(C)(C)O)CC2)n1 | 117.3 |
| Cc1nc(C2CCCCC2)sc1C(=O)O | -7.894 |
| Cc1ccc(C(=O)NCCCNS(C)(=O)=O)c(=O)[nH]1 | 10.14 |
| COCC1CN(c2ccc3c(Cl)ccnc3c2F)CCO1 (stereo unspecified) | -23.97 |
| CN(C)CCOCC1CN(C(=O)c2ccsc2)Cc2ccnn2C1.O=C(O)C(F)(F)F.O=C(O)C(F)(F)F (stereo unspecified) | -7.951 |
| Cc1cnn(CC2CCCN2C(=O)c2cc3ccccc3[nH]2)c1 (stereo unspecified) | 2.697 |
| c1csc(-c2noc(CCCN3CCCC3Cn3cccn3)n2)c1 (stereo unspecified) | -9.384 |
| COc1ccnc(N2CCN(C(=O)c3csc(C(C)C)n3)CC2)n1 | -5.502 |
| CCc1c(C(=O)NCC(=O)OCC2CC2)cnn1-c1ccc(C)cc1 | -8.085 |
| CCOCCCNC(=O)c1cc(C(C)C)nc(N2CCCCCC2)n1 | 4.863 |
| CNC(=O)c1cccnc1NCCOc1ccc(CC#N)cc1 | 4.731 |
| O=C(NCC1CCN(CCc2ccccc2)C1)c1cc(Cl)c[nH]1 (stereo unspecified) | 98.65 |
| Cc1ccn(CC(=O)NCCCOc2ccccc2F)c(=O)c1 | 116.2 |
| CCN1CCn2c(C)cnc2C12CCN(C(=O)c1cscn1)CC2.O=C(O)C(F)(F)F.O=C(O)C(F)(F)F | 113.9 |
